Test results from PubChem BioAssay (Tox21).
Results filed as inconclusive are left out. Unmarked numbers belong to inactive results. The source made the active and inactive calls. Calls follow the shape of the dose curve; as a rule, active = well fitted activation curve with a large enough effect; inconclusive = small, poorly fitted or top-dose-only effect; inactive = flat fitted curve, though single readings scatter.

experiment: qHTS assay to identify small molecule phospholipidosis (PLD) inducers (AID 1259344); conditions: HepG2 phospholipidosis, LipidTOX Red imaging, 24 h; series mostly up to 38.3 µM; PLD induction: at the top concentration
Excerpt: National Center for Advancing Translational Sciences [NCATS]
Drug-induced Phospholipidosis (PLD) caused by cationic amphiphilic drugs is characterized by the appearance of unicentric or multicentric-lamellar bodies when viewed under electron microscope. Electron microscopy is the gold standard method for PLD detection, however, this method is time-consuming and labor intensive, making it unsuitable for evaluating a large set of compounds. A cell-based phospholipidosis assay has been developed using the LipidTox reagent in HepG2 cells and miniaturized into a 1536-well plate format. Drug induced phospholipid accumulation is stained with the LipidTox dyes in red color which then is determined using an automated high content screening system.
HepG2 cells are dispensed at 900 cells/3 uL/well into Collagen I-coated 1536-well black-wall/clear-bottom assay plates (Greiner Bio-One, Monroe, NC) using the Multidrop Combi 8 channel dispenser (Thermo Fisher, Waltham, MA, USA). The assay plates are incubated at 37 C for 4 hours to allow the cell attachment. 3 uL of 1:500 LipidTOX Red dye is added using the dispenser, and then 23 nL compounds are added via a Wako Pintool station (Wako Automation, San Diego, CA). Amiodarone, a known PLD inducer, was used as a positive control and DMSO was used as a negative control. The assay plates were then incubated at 37 C for 24 hours.
For fixations, 4 uL of 8% paraformaldehyde fixative solution containing 10 ug/mL Hoechst 33342 in Dulbecco's phosphate-buffered saline (DPBS) is added using a Kalypsys washer/dispenser (Kalypsys, San Diego, CA, USA). After incubation at room temperature for 30 min, the assay plates are washed once with DPBS using a Kalypsys washer/dispenser. The assay plates are then sealed and stored at 4 C before imaging. The fluorescence intensities (595 nm excitation, 615 nm emission for LipidTOX; 352 nm excitation, 461 nm emission for Hoechst 33342) are measured using an ImageXpress Micro Widefield High Content Screening System (Molecular Devices, Sunnyvale, CA, USA) with a 20x Plan Fluor objective. Images are acquired for one site in each well and analyzed with the MetaXpress software (Molecular Devices) using the Transfluor module. Several algorithmic outputs, such as pit count per well, pit count per cell, pit integrated intensity per well, and pit integrated intensity per cell, are used for quantitative image analysis for PLD.
% is scaled to controls: 0 for no effect and ±100 for the full control effect; potency is read from the fitted curve at half-maximal effect.

SMILES	PLD induction	Potency
Cc1nnc2n1-c1sc(CCc3ccc(CC(C)C)cc3)cc1C(c1ccccc1Cl)=NC2C (stereo not given)	25.7%	
NCC[C@H](O)C(=O)N[C@@H]1C[C@H](N)[C@@H](O[C@H]2O[C@H](CN)[C@@H](O)[C@H](O)[C@H]2N)[C@H](O[C@@H]2O[C@H](CO)[C@@H](O)[C@H]2O)[C@H]1O	0.266% [at 15.5 µM]	
COC(=O)[C@H]1[C@@H](OC(=O)c2ccccc2)C[C@@H]2CC[C@H]1N2C	1.68% [at 78.4 µM]	
CCNCC(O)c1cccc(O)c1 (stereo not given)	-0.983% [at 15.5 µM]	
C[C@H]1[C@H]2Cc3ccc(O)cc3[C@]1(C)CCN2CCc1ccccc1	15% [at 78.4 µM]	
C[C@]12N[C@H](Cc3ccccc31)c1ccccc12		inactive
CC(=O)OO	-1.94%	
CCCCNCC(O)c1ccc(O)cc1 (stereo not given)	4.37%	
C[C@@H]1[C@@H]2Cc3ccc(O)cc3[C@@]1(C)CCN2CCc1ccccc1	-1.8% [at 15.5 µM]	
[S]=[Sb](=[S])[S][Sb](=[S])=[S]	-0.767%	
COc1ccc(C(c2ccc(OC)cc2)C(Cl)(Cl)Cl)cc1		31.6 µM (active)
CN1c2ccccc2C(NCCCCCCC(=O)O)c2ccc(Cl)cc2S1(=O)=O (stereo not given)	-0.271%	
CN(C)[C@H](Cc1ccccc1)c1ccccc1	0.794%	
COc1ccc(OC)c(C[C@H](C)N)c1	4.49% [at 78.4 µM]	
C=C[C@H]1CN2CC[C@H]1C[C@H]2[C@H](OC(=O)OCC)c1ccnc2ccc(OC)cc12	5.11%	
CN1CCCC(=C(c2cccs2)c2cccs2)C1	-0.117%	
O=C1CN(O)C(c2ccccc2)=c2cc(Cl)ccc2=N1	0.136%	
COc1cc([C@@H]2c3cc4c(cc3[C@@H](O)[C@H]3COC(=O)[C@H]23)OCO4)cc(OC)c1O	-1.16%	
O[C@H]1[C@H]2[C@H](O)CCCN2C[C@H]1O	-0.023%	
CC(=O)OC1CN2CCC1CC2 (stereo not given)	0.116%	

SMILES	PLD induction	Potency
CCC(C)(S(=O)(=O)CC)S(=O)(=O)CC	-1.17%	
COc1ccc2c3c1O[C@H]1C(=O)CC[C@H]4[C@@H](C2)N(C)CC[C@]314	0.146%	
Cc1ccccc1-n1c(C)nc2ccccc2c1=O		inactive
C=CCC1(C(C)CCC)C(=O)N=C(S)NC1=O (stereo not given)	2.12%	
CCC1(c2ccccc2)C(=O)NC(=O)N(C)C1=O (stereo not given)	-0.656%	
C/C(=C\c1csc(C)n1)[C@@H]1C[C@@H]2O[C@]2(C)CCC[C@H](C)[C@H](O)[C@@H](C)C(=O)C(C)(C)[C@@H](O)CC(=O)O1	2.29%	
CCCCCN(C)CCC(O)(P(=O)(O)O)P(=O)(O)O	1.04%	
CC(=O)[C@H]1CC[C@H]2[C@@H]3CC[C@@H]4C[C@H](O)CC[C@]4(C)[C@H]3CC[C@]12C	16.5%	
CNC(C)Cc1ccccc1 (stereo not given)	-1.13% [at 78.4 µM]	
O=C(OCCN1CCCCC1)C(O)(c1ccccc1)c1ccccc1	-0.667%	
CCCCCc1cc(O)c2c(c1)OC(C)(C)c1ccc(C)cc1-2	0.298%	
C[C@]12CC[C@H]3[C@@H](CCC4=C(O)C(=O)CC[C@@H]43)[C@@H]1CC[C@@H]2OC(=O)CCC1CCCC1	0.872%	
O=c1c2ccccc2[se]n1-c1ccccc1	-0.137%	
COC(=O)[C@@H]1[C@H]2CC[C@@H](C[C@H]1OC(=O)c1ccccc1)N2C	-0.307%	
CCc1cc(OC)c(C[C@@H](C)N)cc1OC	5.32% [at 15.5 µM]	
CC(C)C[C@H]1C(=O)N2CCC[C@H]2[C@]2(O)O[C@](NC(=O)[C@@H]3C[C@@H]4c5cccc6[nH]cc(c56)C[C@H]4N(C)C3)(C(C)C)C(=O)N12	1.93%	
O=C(O)CCCO	3.59% [at 19 µM]	
C[C@]12CC[C@H]3[C@@H](CCC4=C(Cl)C(=O)CC[C@@]43C)[C@@H]1CC[C@@H]2O	10.6%	
Cc1ccccc1-n1c(CF)nc2ccc(N)cc2c1=O	-0.862%	
c1ccc2c(c1)Sc1ccccc1N2C[C@@H]1CN2CCC1CC2	1.16%	
